Screens as filed in PubChem.
A selection: hits, their analogues and other compounds. The true share with any hit is near 3.3%.
SSB-PriA inh – inhibitors of Klebsiella pneumoniae PriA binding to SSB C-terminal tail | AlphaScreen SSBct-PriA binding, biotinylated peptide | inhibition, % at 33 µM | 0.6% of 430,000 active | AID 1272365; in the data active = inhibition mostly above about 37%, no sharp cut-off; inactive = mostly below about 20%;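 note: plate controls were negative control peptide for no effect and reference peptide for full effect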
BoNT A protease – BoNT A light chain protease inhibition. 0.17% of 360,000 active. multiplex microsphere protease substrate cleavage, flow cytometry. inhibition, % at 10 µM; note: plate controls were buffer without enzyme for full effect and enzyme alone for no effect
Anthrax LF prot – inhibitors of Bacillus anthracis lethal factor protease; inhibition, % at 10 µM; 0.12% of 360,000 active; multiplex microsphere protease cleavage assay, LF; note: plate controls were buffer without enzyme for full effect and enzyme alone for no effect
Autofluor counter – flagged as autofluorescent in microsphere protease counterscreen; fluorescence intensity (test concentration not listed); 3.1% of 360,000 active; AID 624483; compound autofluorescence counterscreen, microsphere flow cytometry; stronger effect = higher value; in the data active = fluorescence intensity above about 16000; inconclusive = no clear call, values can overlap the other calls
BoNT-F LC inh – blocks Botulinum neurotoxin F light chain protease | Multiplex microsphere protease cleavage assay, flow cytometry | inhibition, % at 10 µM | 0.22% of 360,000 active; in the data active = inhibition above about 35%, passing the limit was not always enough; inconclusive = no clear call, values can overlap the other calls; note: plate controls were buffer without enzyme for full effect and enzyme alone for no effect
MazEF act – MazEF (E. coli) toxin RNase activation; FAM/BHQ RNA-DNA oligo cleavage fluorescence, 5 h; 0.32% of 350,000 active; activation, % at 20 µM; P0AE70; in the data active = activation above about 50%
Target sequence (P0AE70 whole entry, looked up): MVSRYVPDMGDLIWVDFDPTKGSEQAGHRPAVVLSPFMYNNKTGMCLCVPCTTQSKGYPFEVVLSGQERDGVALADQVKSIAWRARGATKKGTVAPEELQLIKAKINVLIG
* hit, by the source's call; ? = inconclusive; / = no result given; + = active, no number; ! = not confirmed by another sample. Cut-off read from the data, not from the text of the source, unless noted: active = inhibition above about 30%; inconclusive = no clear call, values can overlap the other calls; inactive = below that.

SMILES	SSB-PriA inh	BoNT A protease	Anthrax LF prot	Autofluor counter	BoNT-F LC inh	MazEF act
N#Cc1ccc(-c2cccnc2)nc1SCC(=O)c1ccccc1	-1	/	/	/	/	+
Nc1nnc(SCC(=O)N2CCN(c3cccc(Cl)c3)CC2)n1-c1ccccc1	-15	0	-3	23616*	-3	0
O=C(Nc1ccccc1)c1ccc(S(=O)(=O)NCc2ccco2)cc1	-10	0	-1	4808	4	12
O=C(CSc1n[nH]c(-c2ccccn2)n1)Nc1ccc(Cl)cc1	-24	-4	-1	6127	-7	-1
CCc1cccc(Nc2c([N+](=O)[O-])cc(C(=O)N3CC(=O)Nc4ccccc43)cc2[N+](=O)[O-])c1	48*	0	-2	1971	-3	11
CN(C)CCOCCP(=O)(c1ccccc1)c1ccccc1	-1	1	2	23350*	4	6
Nc1nc(-c2ccco2)c(-c2ccco2)s1	-2	0	-4	2670	-34	-67
CCOC(=O)c1c(C)[nH]c(C(=O)OCc2ccccc2)c1C	-9	-2	1	6722	-18	-8
Cc1ccc(P(=O)(CC(=O)O)c2ccc(C)cc2)cc1	-3	-3	-3	24105*	-7	1
O=C(Nc1cccc(Cl)c1)c1cnn2cccnc12	-4	?	-3	23465*	2	4
COC(=O)Nc1sc2c(c1C(=O)NCc1ccco1)CCCC2	-8	5	-15	17349*	4	0
O=C(Nc1cccc(-c2cnc3n2CCC3)c1)c1nc2ccccc2s1	-5	/	/	/	/	/
CN(C)c1ccc(/C=N/NC(=O)C(O)(c2ccccc2)c2ccccc2)o1	/	?	-2	16827*	-1	-4
O=C(Nc1nnc(-c2ccc(F)cc2)o1)c1ccc2ncsc2c1	-12	/	/	/	/	/
Cc1ccc2[nH]c(=O)c(CN(CCCN3CCOCC3)C(=O)NC3CCCCC3)cc2c1	-12	?	-1	22874*	-2	4
CN(CC1Cc2ccccc2CO1)C(=O)Nc1cccs1 (centres undefined)	4	/	/	/	/	/
O=[N+]([O-])c1cc(CN2CCCC2)c2cccnc2c1O	90*	-3	0	2006	-18	2
Cc1cc(C(=O)N(CCN2CCOCC2)c2nc3c(C)ccc(Cl)c3s2)on1	-8	/	/	/	/	/
COc1ccccc1C1C(C(N)=O)=C(C)Nc2ncnn21 (centres undefined)	-7	1	-1	16247*	-1	0
CC(C)CN(C1CCS(=O)(=O)C1)S(=O)(=O)c1ccc2ccccc2c1 (centres undefined)	-6	-5	0	6863	-7	3
O=S(=O)(O)c1cc(Cl)cc(N=Nc2ccc(O)cc2O)c1O	-3	-1	-14	2860	-8	-17
COc1ccc(S(=O)(=O)Nc2cccc(C(=O)Nc3nnc(C4=COCCO4)o3)c2)cc1	56*	/	/	/	/	/
O=C(NCC1(c2cccs2)CCOCC1)c1ccc(OC(F)(F)F)cc1	-11	/	/	/	/	/
Cc1ccc(Cn2nc(C(=O)Nc3ccc(Br)cc3)cc2C)cc1	-3	-2	-8	3229	8	3
COc1ccc(-c2ccc(N3CCCC(C(=O)NN4CCN(C)CC4)C3)nn2)cc1 (centres undefined)	-13	/	/	/	/	/
SMILES	SSB-PriA inh	BoNT A protease	Anthrax LF prot	Autofluor counter	BoNT-F LC inh	MazEF act
Cc1cc(C)n2c(SCC#N)nnc2n1	-12	0	-4	6064	2	3
Cn1c(=O)cc(SCC(=O)NCCN2CCN(c3ccccc3F)CC2)c2cc(Cl)ccc21	-4	?	2	22129*	2	3
Nc1c(C(=O)N2CCOCC2)sc(=S)n1-c1ccccc1	-13	-5	1	21197*	-4	4
O=C(NCCSC1CCOCC1)C1(c2cccs2)CCCC1	-9	/	/	/	/	/
CN1CCCc2cc(CCNC(=O)COc3ccccc3)ccc21	70	/	/	/	/	/
CCCC(=O)Nc1nc(-c2ccccc2)ns1	-12	-1	-2	2564	-18	-4
COc1cc(/C=N/Nc2nn3cnnc3c3ccccc23)ccc1O	/	?	-3	21210*	-3	2
COCC(=O)N1CCCc2ccc(NS(=O)(=O)c3cc(C)c(C)cc3OC)cc21	-13	/	/	/	/	/
Cc1cc(-c2nnc(NC(=O)Cc3ccc(S(C)(=O)=O)cc3)o2)n(C)n1	43*	/	/	/	/	/
CC(=O)Nc1nc(-c2cc3ccccc3o2)cs1	-3	/	/	/	/	/
CC(=O)c1cc(-c2ccccc2)n(CC(=O)N2CCC(C)CC2)c1C	3	?	0	17028*	-4	-14
